Experiment [1] deals with Serine/threonine-protein kinase PAK 6 (Homo sapiens) (UniProt Q9NQU5). Particulars: at 1 µM.
Experiment [2] has as its system Tyrosine-protein kinase ABL1 (Homo sapiens), P00519 [E255K]. The note with it: at 0.1 µM.
The test system is the same in experiment [3]. The note with it: at 1 µM.
Experiment [4] relates to Tyrosine-protein kinase ABL1 (Homo sapiens), P00519 [H396P]. Particulars: at 0.1 µM.
The test system is the same in experiment [5]. The note with it: at 1 µM.
Experiment [6] has as its system Tyrosine-protein kinase ABL1 (Homo sapiens), P00519 [M351T]. Particulars: at 0.1 µM.
The test system is the same in experiment [7]. Particulars: at 1 µM.
Experiment [8] concerns Tyrosine-protein kinase ABL1 (Homo sapiens), P00519 [Q252H]. The note with it: at 0.1 µM.
For experiment [9] the test system is unchanged. Particulars: at 1 µM.
Experiment [10] relates to Tyrosine-protein kinase ABL1 (Homo sapiens), P00519 [T315I]. Particulars: at 0.1 µM.

Consider 17 compounds from ChEMBL document CHEMBL1961873, “Compounds: GSK PKIS; Assays: Nanosyn kinase panel” (2012).

Serine/threonine-protein kinase PAK 6 (Homo sapiens), sequence (Q9NQU5 whole entry, looked up): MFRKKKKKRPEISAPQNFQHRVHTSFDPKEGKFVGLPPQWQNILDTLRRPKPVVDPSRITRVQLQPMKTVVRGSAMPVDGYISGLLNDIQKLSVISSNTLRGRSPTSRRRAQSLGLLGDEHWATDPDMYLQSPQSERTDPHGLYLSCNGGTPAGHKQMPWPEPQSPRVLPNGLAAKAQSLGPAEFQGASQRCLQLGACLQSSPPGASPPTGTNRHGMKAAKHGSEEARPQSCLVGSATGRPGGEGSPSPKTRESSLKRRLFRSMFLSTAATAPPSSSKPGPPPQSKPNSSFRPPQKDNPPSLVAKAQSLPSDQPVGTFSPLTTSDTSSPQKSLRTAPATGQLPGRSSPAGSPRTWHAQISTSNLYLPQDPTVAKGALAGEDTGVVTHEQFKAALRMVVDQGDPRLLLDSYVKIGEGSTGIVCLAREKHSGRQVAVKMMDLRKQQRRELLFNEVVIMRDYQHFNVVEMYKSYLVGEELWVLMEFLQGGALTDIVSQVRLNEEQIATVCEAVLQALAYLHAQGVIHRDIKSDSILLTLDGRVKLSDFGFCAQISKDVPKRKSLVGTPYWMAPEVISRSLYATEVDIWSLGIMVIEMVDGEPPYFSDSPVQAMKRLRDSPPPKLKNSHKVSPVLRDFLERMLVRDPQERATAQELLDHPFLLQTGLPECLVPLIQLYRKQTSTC

Turning to `COc1cc2ncn(-c3cc(O[C@@H](C)c4ccccc4Cl)c(C(N)=O)s3)c2cc1OC`, the inhibition – broadly, the drop in the measured response relative to a control, in per cent – is -1.4% in [1]; 7.11% in experiment [2]; 21.4% in experiment [3]; 9.2% in [4]; 33.8% in [5]; 3.76% in [6]. Also, the inhibition in experiment [7] worked out at 29.7%; in experiment [8] it was 6.57%; in experiment [9] it was 28.5%; in experiment [10] it was 3.45%.

As for `CC1=C(C(=O)Nc2ccc3[nH]ncc3c2)C(c2ccc(Cl)c(Cl)c2)CC(=O)N1` (stereo not given), the inhibition is 2.05% in experiment [1]; 1.47% in [2]; -1.52% in [3]; 1.38% in [4]; 0.16% in experiment [5]; 1.24% in experiment [6]. Also, the inhibition in [7] amounted to 1.38%; in experiment [8], 3.45%; in [9] it was 3.33%; in [10], 1.44%.

On to `COc1cccc(-n2ncc3c(N/N=C/c4cccc(F)c4)ncnc32)c1`, for which the inhibition in experiment [1] is -4.69%; in [2] it was 40.5%; in experiment [3] it was 84.1%; in experiment [4], 51%; in [5], 87.6%; in experiment [6], 52.3%. The inhibition in experiment [7] was determined as 88%; in experiment [8] it was 60.9%; in experiment [9], 90.3%; in experiment [10] it was 10.8%.

In the case of `Nc1nc(-c2ccccn2)c(-c2ccc3ncccc3n2)s1`, the inhibition is -5.19% in [1]; 2.57% in experiment [2]; 3.81% in experiment [3]; 3.89% in experiment [4]; 4.78% in experiment [5]; -0.12% in experiment [6]. Further, the inhibition in experiment [7] was found to be 3.17%; in experiment [8] it was 2.96%; in experiment [9], 3.86%; in [10] it was 1.93%.

As to `CN1CCC(C(=O)Nc2n[nH]c3nnc(-c4ccccc4)cc23)CC1`, the inhibition was -6.17% in experiment [1]; 1.81% in experiment [2]; 6.11% in experiment [3]; 4.23% in [4]; 4.8% in experiment [5]; 2.25% in experiment [6]. The inhibition in experiment [7] is 1.61%; in experiment [8] it was 3.6%; in experiment [9], 3.36%; in experiment [10], 3.4%.

Regarding `O=C1Nc2ccc(C(=O)c3ccco3)cc2C1=Cc1cc(Cl)c(O)c(Cl)c1`, the inhibition is 0.19% in experiment [1]; 3.7% in experiment [2]; 15.1% in experiment [3]; 3.27% in experiment [4]; 13.7% in experiment [5]; 3.29% in experiment [6]. Moreover, the inhibition in experiment [7] worked out at 12.9%; in experiment [8], 5.53%; in experiment [9] it was 17.7%; in experiment [10], 3.59%.

`Cc1cccc(-c2n[nH]cc2-c2ccc3ncccc3n2)n1`: the inhibition was -8.92% in [1]; 4.1% in experiment [2]; 29.4% in experiment [3]; 5.48% in [4]; 35.5% in experiment [5]; 2.99% in [6]. Besides, the inhibition in [7] was 35.3%; in [8] it was 3.21%; in experiment [9], 29.6%; in [10], -0.61%.

Consider `NC(=O)c1cccc(Nc2nccc(Nc3cccc4[nH]ncc34)n2)c1`, for which the inhibition in [1] was 0.17%; in [2], 76.9%; in experiment [3], 95.5%; in [4], 82.2%; in experiment [5], 96.7%; in experiment [6] it was 77.9%. For the same compound, the inhibition in [7] is 95.7%; in [8], 73.5%; in [9], 95.4%; in experiment [10], 3.14%.

On to `COc1cc2ncn(-c3cc(O[C@H](C)c4ccccc4Cl)c(C(N)=O)s3)c2cc1OC`, for which the inhibition came to 11.9% in experiment [1]; 3.23% in [2]; 28.1% in [3]; 10.7% in experiment [4]; 49.4% in [5]; 9.46% in experiment [6]. Further, the inhibition was determined as 48.3% in experiment [7], 9.97% in experiment [8], 43.2% in [9] and 11.2% in experiment [10].

As for `Cc1cc(O)cc(C)c1/C=C/c1cncc(-c2nn[nH]n2)c1`, the inhibition is -4.74% in experiment [1]; 17.8% in [2]; 79.3% in experiment [3]; 21.5% in experiment [4]; 79.8% in [5]; 17.1% in experiment [6]. The inhibition turned out to be 79.9% in experiment [7], 23.1% in experiment [8], 81.6% in experiment [9] and 2.2% in experiment [10].

With `NS(=O)(=O)c1ccc(N/N=C2\C(=O)Nc3ccc(C(=O)NCCc4c[nH]cn4)cc32)cc1`, the inhibition amounted to 3.67% in [1]; 5.1% in experiment [2]; 6.98% in [3]; 3.97% in experiment [4]; 11.2% in experiment [5]; 4.18% in experiment [6]. The inhibition came to 9.6% in experiment [7], 5.47% in [8], 8.73% in experiment [9] and 3.68% in experiment [10].

For `CCn1c(-c2nonc2N)nc2c(C#CC(C)(C)O)nc(CN3CCCC3)cc21`, the inhibition in experiment [1] was -0.08%; in experiment [2] it was 0.01%; in experiment [3] it was 0.44%; in experiment [4] it was 0.09%; in experiment [5], 0.68%; in experiment [6], -0.36%. Further, the inhibition is 2.83% in experiment [7], 0.06% in [8], 3.09% in experiment [9] and -0.43% in experiment [10].

In the case of `COc1cc2ncn(-c3cc(OCc4ccccc4Cl)c(C(N)=O)s3)c2cc1OC`, the inhibition in [1] is -7.5%; in [2], 1.52%; in experiment [3] it was 21.7%; in experiment [4], 6.52%; in experiment [5] it was 31.1%; in experiment [6], 4.21%. In addition, the inhibition was 32.3% in experiment [7], 5.23% in experiment [8], 28.2% in experiment [9] and 3.9% in [10].

As to `Fc1cccc(COc2ccc(Nc3ncnc4sc(-c5cccs5)cc34)cc2Cl)c1`, the inhibition in experiment [1] was -8.25%; in [2], 0.56%; in experiment [3] it was 1.97%; in experiment [4] it was 1.28%; in experiment [5], 3.54%; in experiment [6], 1.53%. Besides, the inhibition is 2.68% in experiment [7], 0.76% in experiment [8], 2.11% in [9] and 1.08% in [10].

`O=C1NC(=O)C(c2ccc(Cl)cc2)=C1Nc1ccc(Cl)c(C(=O)O)c1`: the inhibition in experiment [1] is -0.68%; in experiment [2] it was 2.02%; in experiment [3] it was -2.33%; in experiment [4], -0.65%; in [5] it was 1.82%; in experiment [6] it was 1.3%. The inhibition in experiment [7] turned out to be 4.53%; in [8], 1.18%; in experiment [9] it was 1.68%; in experiment [10], 0.69%.

Regarding `O=C1NC(=O)C(N2CCc3ccccc32)=C1c1ccc(Cl)cc1`, the inhibition in experiment [1] was -5.45%; in [2], 4.83%; in experiment [3], 4.21%; in [4], 6.7%; in experiment [5] it was 2.97%; in experiment [6], 3.31%. Further, the inhibition stood at 3.23% in [7], 6.26% in experiment [8], 3.84% in experiment [9] and 2.02% in [10].

Turning to `CS(=O)(=O)CCN(CC#N)Cc1ccc(-c2ccc3ncnc(Nc4ccc(OCc5cccc(F)c5)c(Cl)c4)c3c2)o1`, the inhibition is -7.94% in [1]; 0.94% in [2]; 1% in [3]; 1.77% in experiment [4]; 1.89% in experiment [5]; 0.73% in experiment [6]. For the same compound, the inhibition was 0.36% in experiment [7], 0.95% in experiment [8], 0.42% in [9] and -0.08% in experiment [10].
